The campaign covered roughly 410,000 compounds. About 7,200 (1.8%) were called active. Another 7% or so got no clear call; they are omitted. The call rests on the fitted dose curve; in most records, active means well fitted activation curve with a large enough effect; inconclusive means small, poorly fitted or top-dose-only effect, or another doubt; inactive means no such curve, though single readings can be large or run the other way. Many of the other results were omitted from the sample, so actives are more common in it than they were.
Test: qHTS of TDP-43 Inhibitors; further: nearly all actives have a fitted effect of over 50% in size; on growth rescue (activation): % of control where 0% means no effect
Conditions: TDP-43 expressing yeast growth rescue, BacTiter-Glo, 24 h; series mostly up to 46.1 µM; growth rescue (activation): at the top concentration
Description: The goal of this project is to identify new chemical probes capable of reversing the toxicity associated with TDP-43 which is associated with frontotemporal lobar degeneration and amyotrophic lateral sclerosis. These compounds will provide a complementary approach to deciphering the tangled mechanisms of toxicity and protection that we have uncovered through genome-wide genetic screens and are beginning to uncover in a large-scale proteomics analysis with mass spectroscopy.
To this end, a miniaturized assay was developed to be screened against the Molecular Libraries Small Molecule Repository (MLSMR) to discover TDP-43 inhibitors. Please note that in the set-up this yeast-based assay compounds that inhibit as TDP-43, have a read-out as activators.
NIH Chemical Genomics Center [NCGC]
NIH Molecular Libraries Probe Centers Network [MLPCN]
Assay Submitter (PI): Susan Lindquist, Whitehead Institute/MIT
Dispense 2.5 microL yeast galactose medium per 1536-well plate, pin compound, dispense 2.5 microL TDP-43 expressing yeast in galactose medium at OD600=0.02 (pregrown in raffinose medium to mid-log phase) per well, incubate for 24 hr at 30 deg C, and cell growth will be measured using 5 microL of Bactiter/Glo reagent to entire plate and read using Luminescence Protocol in ViewLux.
Potency means the concentration at half of the fitted maximal effect.

Structure (SMILES) | Potency | growth rescue (activation)
CC(C)NS(=O)(=O)c1ccc(NC(=O)C2CCCCC2)cc1 | – | -2.1% (inactive)
COc1ccc(NC(=O)c2cc3cc(C)ccc3n2C)cc1 | – | 2.24% [at 9.22 µM] (inactive)
CCC(C(=O)Nc1cc(OC)ccc1OC)n1c(=O)c(C(F)(F)F)nc2ccccc21 (stereo not given) | – | 3.29% (inactive)
O=S(=O)(c1cccc(C(F)(F)F)c1)N1c2ccccc2-n2cccc2C1c1cccnc1 (stereo not given) | 25.1 µM (active) | –
COc1cccc(CNC(=O)Cn2ncn3c(cc4ccccc43)c2=O)c1 | – | 8.84% (inactive)
CC(NC(=O)COc1ccccc1)C(=O)NC1=NCCS1 (stereo not given) | – | -24.5% (inactive)
O=C(COC(=O)/C=C/c1ccc2c(c1)OCO2)NC1CCS(=O)(=O)C1 (stereo not given) | – | -7.5% (inactive)
Cc1ccc(NC(=O)Cn2c(=O)n(-c3ccccc3)c(=O)c3c4c(sc32)CCCC4)cc1 | – | 12.7% (inactive)
COC(=O)c1ccc2nc(-c3ccc(F)cc3)c(Cc3ccc(C)cc3)n2c1 | – | 25.1% (inactive)
Cc1ccc2nc(CN3CCN(S(=O)(=O)c4ccc(C)c(C)c4)CC3)oc2c1 | – | 24.1% (inactive)
O=C(O)CCC(=O)NCc1ccc(C(=O)O)cc1 | – | 11% (inactive)
Nc1[nH]c(C(=O)c2ccccc2)c(-c2ccncc2)c1C(=O)NCc1cccc2ccccc12 | – | 12.8% (inactive)
COc1ccc2c(Sc3ccc(C)cc3)c(C(=O)NC(C)c3ccccc3)[nH]c2c1 (stereo not given) | – | 4.22% (inactive)
CCOc1ccccc1NC(=O)CN1CCN(S(=O)(=O)c2ccc(Br)cc2)CC1 | – | 0% [at 9.22 µM] (inactive)
Cc1nc(N)sc1-c1ccccc1 | – | -12.8% (inactive)
CCc1ccc(C(=O)NNC(=O)C2CCN(c3ncnc4sc(C)c(C)c34)CC2)cc1 | – | -1.89% (inactive)
CCc1nc2nc(C)cc(Nc3ccc(F)c(Cl)c3)n2n1 | – | 24.6% (inactive)
Cc1ccc(N2CC(c3nnc(Cc4ccccc4Cl)o3)CC2=O)cc1 (stereo not given) | – | 22.1% (inactive)
CC(NC(=S)Nc1ccccc1)C(c1cccs1)N1CCOCC1 (stereo not given) | – | 16.8% (inactive)
C=C1C(=O)OC2C1CCC(C)=CCCC1(C)OC21 (stereo not given) | 14.1 µM (active) | –
CCOc1ccc(/C=C(\C#N)c2nc3ccccc3c(=O)[nH]2)cc1OC | – | 29% (inactive)
Cc1nc(-c2ccc(F)cc2)c(CC(=O)N2CCN(S(=O)(=O)c3ccc(F)cc3)CC2)s1 | – | 23.4% (inactive)
COc1ccc(-c2cc(C(F)(F)F)nc(S(C)(=O)=O)n2)cc1OC | 10 µM (active) | –
COc1ccc(-n2nnnc2CNC(=O)c2ccc3ccccc3c2)cc1 | 20 µM (active) | –
CC1=C(C(=O)Nc2ccccc2Cl)C(c2cccs2)n2ncnc2N1 (stereo not given) | – | -9.1% (inactive)

Structure (SMILES) | Potency | growth rescue (activation)
CC1=C(c2ccc(C)c(C)c2)S(=O)(=O)NC1=NCc1ccccc1Cl | – | -4.02% (inactive)
O=C(Nc1ccc2c(c1)OCO2)C1CC(c2c(F)cccc2Cl)=NO1 (stereo not given) | 10 µM (active) | –
COc1ccccc1-c1nnc(NC(=O)c2ccc3ncsc3c2)o1 | 11.2 µM (active) | –
CCOC(=O)c1ccc(NC(=O)c2csc3c2CCCCC3)cc1 | 20 µM (active) | –
Cc1nc(-c2ccc(F)cc2)c(CC(=O)Nc2cc(S(=O)(=O)N3CCCCC3)ccc2C)s1 | – | -16.5% (inactive)
COc1ccc(C2=NS(=O)(=O)N(C)C(C(=O)N(C)Cc3ccccc3)=C2)cc1 | – | 23.4% (inactive)
COc1ccccc1-c1noc(-c2ccc(NCc3ccccc3)c([N+](=O)[O-])c2)n1 | – | 12% (inactive)
Cc1cc(OCc2ccc(C(=O)Nc3ccc(C(=O)O)cc3)o2)ccc1Cl | – | -9.15% (inactive)
Cc1ccc(CNC(=O)CCC(=O)N2CC(C)Sc3ccccc32)cc1 (stereo not given) | – | 21.1% (inactive)
Cc1cc(NC(=O)CSCc2nc(-c3cccc(Cl)c3)oc2C)no1 | – | -9.69% (inactive)
CCn1c2ccccc2c2cc(CN3CCN(Cc4cccc(Cl)c4)CC3)ccc21 | – | 6.14% (inactive)
CC1(C(=O)NCc2ccco2)Cc2c(-c3ccc4c(c3)OCO4)ccnc2O1 (stereo not given) | – | 23.5% (inactive)
CC(=O)Nc1ccc2nc(SCCOc3cc(C)cc(C)c3)sc2c1 | – | -5.36% (inactive)
CC(C)c1ccc(NC(=O)c2ccc3c(O)c(S(=O)(=O)c4ccccc4)c(=O)[nH]c3c2)cc1 | – | 19.2% (inactive)
O=C(COc1ccc(F)cc1Br)NCC1COc2ccccc2O1 (stereo not given) | 22.4 µM (active) | –
CC(C)CC(=O)NC(=S)NNC(=O)c1cccc([N+](=O)[O-])c1 | – | -4.92% [at 9.22 µM] (inactive)
O=C(NCc1ccc(F)cc1)c1ccc(Cn2c(SCc3ccc(F)cc3)nc3cccnc32)cc1 | – | 21.8% (inactive)
COc1ccc(S(=O)(=O)Nc2ccc(O)c(Sc3nc4ccccc4s3)c2)cc1 | 31.6 µM (active) | –
O=C(COC(=O)c1ccc(Oc2ccccc2)cc1)Nc1nnc(-c2ccccc2)o1 | 22.4 µM (active) | –
N#Cc1nc(/C=C/c2ccc(F)cc2)oc1NC1CCCCC1 | – | 7.58% (inactive)
O=C1C(=O)N(CC2COc3ccccc3O2)c2ccccc21 (stereo not given) | 28.2 µM (active) | –
CCOC(=O)c1c(C)[nH]c(C)c1S(=O)(=O)NCC(=O)NCc1cccc(C)c1 | – | -15.8% (inactive)
CCc1noc(C)c1C(=O)N1CCCSC1=Nc1ccccc1OC | – | 13.6% (inactive)
Cc1ccccc1Nc1nc(N)nc(COC(=O)CCC(=O)c2ccc(F)cc2)n1 | – | 4.71% (inactive)
COc1cccc(N2CCN(C3CC(=O)N(c4ccc(Cl)cc4)C3=O)CC2)c1 (stereo not given) | – | 9.45% (inactive)

— PubChem BioAssay AID652104 (National Center for Advancing Translational Sciences (NCATS), 2013)
